Screening results: PubChem, National Center for Advancing Translational Sciences (NCATS)
Shown are actives, neighbours in structure and some others; about 10% of the full set was active somewhere.
HEK cytotox = Cytotoxic Profiling in HEK 293 Cell Line of Diverse Libraries Using Quantitative High-Throughput Screening. HEK 293 viability, ATP luminescence (CellTiter-Glo), 48-72 h. Potency, µM (top dose mostly 115 µM), for inactives: top-dose activity change, negative = cytotoxicity, actives largely listed as inhibitors. 94,000 tested, 6.6% active; further: on the % scale 0 is the no-effect control and ±100 the full control effect; nearly all actives have a fitted effect of over 60% in size
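Cytotoxicity was scored by loss of ATP-coupled luminescence (CellTiter-Glo) in HEK 293 cells. Compound treatment ran 48 or 72 hr at 37 degree Celsius, 5% CO2, 95% humidity.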
GPT2 inh = Primary qHTS assay for inhibitors of Glutamate pyruvate transaminase 2 (GPT2). Alanine aminotransferase 2 (Homo sapiens), Q8TD30. Recombinant GPT2, coupled pyruvate oxidase/HRP Amplex Red fluorescence. Potency, µM (titrated, usually from 57.7 µM), for the others: at the top dose activity change, negative = inhibition, usual class: inhibitors. 100,000 tested, 0.25% active. AID 1671188, 2021; further: on the % scale 0 is the no-effect control and ±100 the full control effect; nearly all actives have a fitted effect of over 60% in size
Target sequence (Q8TD30 whole entry, looked up): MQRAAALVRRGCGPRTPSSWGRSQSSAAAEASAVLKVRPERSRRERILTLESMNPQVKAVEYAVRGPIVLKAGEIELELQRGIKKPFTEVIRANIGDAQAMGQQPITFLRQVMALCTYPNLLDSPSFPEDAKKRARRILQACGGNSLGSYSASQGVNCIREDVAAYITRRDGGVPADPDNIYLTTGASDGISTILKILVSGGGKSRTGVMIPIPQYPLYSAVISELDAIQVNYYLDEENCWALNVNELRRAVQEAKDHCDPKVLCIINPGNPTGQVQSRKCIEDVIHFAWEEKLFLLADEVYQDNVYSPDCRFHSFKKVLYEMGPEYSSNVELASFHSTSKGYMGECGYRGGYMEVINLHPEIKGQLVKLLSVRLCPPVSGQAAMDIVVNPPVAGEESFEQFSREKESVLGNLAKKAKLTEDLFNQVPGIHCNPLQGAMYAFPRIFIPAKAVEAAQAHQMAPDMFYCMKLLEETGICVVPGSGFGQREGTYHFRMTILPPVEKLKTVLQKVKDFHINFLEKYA
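Inhibition is scored from Amplex Red fluorescence generated when pyruvate oxidase and HRP act on pyruvate released by GPT2. Reactions contain 10ng/uL enzyme, 250uM a-KG and 2mM L-alanine and run 30 min at room temperature.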
3T3 cytotox = Cytotoxic Profiling in NIH 3T3 Cell Line of Diverse Libraries Using Quantitative High-Throughput Screening; NIH 3T3 viability, CellTiter-Glo ATP luminescence, 48-72 h; Potency, µM (series often up to 96.7 µM), for the others: top-dose activity change, negative = cytotoxicity, hits mostly inhibitors; 94,000 tested, 4.3% active; further: on the % scale 0 is the no-effect control and ±100 the full control effect; nearly all actives have a fitted effect of over 55% in size
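Cytotoxicity was measured by CellTiter-Glo ATP luminescence after 48 or 72 h compound exposure at 37 °C. Mouse NIH 3T3 fibroblasts were seeded at 400 cells/well and dosed by 23 nL pin transfer.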
hNpr1 antagonist = Natriuretic polypeptide receptor (hNpr1) antagonism - Primary qHTS; Atrial natriuretic peptide receptor 1 (Homo sapiens), P16066; HEK293 hNpr1 GloSensor cGMP, ANP-stimulated luminescence; Potency, µM (doses to about 46.3 µM), without a hit: at the highest dose activity change, negative = inhibition, most hits filed as inhibitors; 76,000 tested, 1.6% active; calls by dose curve; further: on the % scale 0 is the no-effect control and ±100 the full control effect; nearly all actives have a fitted effect of over 60% in size
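Compound pre-incubated 30 min at room temperature on GloSensor-loaded HEK293 cells stably carrying hNpr1 and the pGS-40F cGMP biosensor. Stimulation uses hNppA at 0.1 nM final; luminescence is taken at baseline and 20 min post-agonist.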
FLuc inh = Firefly luciferase inhibition profiling of diverse chemical library using quantitative high-throughput screening; Luciferin 4-monooxygenase (Photinus pyralis), P08659; purified P. pyralis luciferase, luminescence, biochemical; Potency, µM (doses to about 115 µM), hits mostly inhibitors; 76,000 tested, 2.5% active; AID 1347043, 2019; further: on the % scale 0 is the no-effect control and ±100 the full control effect; nearly all actives have a fitted effect of over 65% in size
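Purified P. pyralis luciferase (10nM final) in 50mM Tris acetate pH 7.5, 10mM Mg acetate, 0.01% Tween-20, 0.05% BSA with 10uM D-luciferin and 10uM ATP. Compounds titrated qHTS. Luminescence imaged on CCD.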
NPR1 antag cnf = Natriuretic polypeptide receptor (hNpr1) antagonism - Confirmation; HEK293 hNpr1 cGMP GloSensor luminescence, ANP-stimulated; Potency, µM (series often up to 57.6 µM), inactives show at the highest dose activity change, negative = inhibition, hits mostly inhibitors; shares compounds with hNpr1 antagonist; AID 1347044, 2019; 1,400 tested, 76% active; calls by dose curve; further: nearly all actives have a fitted effect of over 70% in size
Npr2 selectivity = Natriuretic polypeptide receptor (hNpr2) antagonism - Subtype selectivity assay; shares compounds with hNpr1 antagonist; HEK293 hNpr2 GloSensor cGMP luminescence, CNP-stimulated; Potency, µM (highest dose often 57.6 µM), for the others: top-dose activity change, negative = inhibition, hits mostly inhibitors; 1,400 tested, 67% active; AID 1347046, 2019; calls by dose curve; further: nearly all actives have a fitted effect of over 70% in size
FLuc inh counter = Natriuretic polypeptide receptor (hNpr1) antagonism - Confirmation firefly luciferase (FLuc) inhibition counterscreen. shares compounds with hNpr1 antagonist. purified FLuc enzyme, luminescence, Km substrate. Potency, µM (highest dose often 57.6 µM), inactives show top-dose activity change, negative = inhibition, usual class: inhibitors. 1,400 tested, 0.7% active. AID 1347047, 2019; further: 0% is about no effect
GloSensor cGMP = Natriuretic polypeptide receptor (hNpr1) antagonism - Counterscreen GloSensor control cell line; shares compounds with hNpr1 antagonist; HEK293 GloSensor cGMP, SNP-stimulated, luminescence; Potency, µM (doses to about 57.6 µM), for inactives: top-dose activity change, negative = inhibition, hits mostly inhibitors; 1,400 tested, 69% active; calls by dose curve; further: on the % scale 0 is the no-effect control and ±100 the full control effect; nearly all actives have a fitted effect of over 70% in size
Active calls of the source: *; i = inactive; ? = inconclusive; · = no result given; [ ] = remark or other dose. Unless noted, the call rests on the fitted dose curve; in most records, active means well fitted curve in the direction sought with a large enough effect; inconclusive means small, poorly fitted or top-dose-only effect, or another doubt; inactive means no such curve, though single readings can be large; an effect the other way counts as inactive or inconclusive. Potency means the concentration at half of the fitted maximal effect.

SMILES	HEK cytotox	GPT2 inh	3T3 cytotox	hNpr1 antagonist	FLuc inh	NPR1 antag cnf	Npr2 selectivity	FLuc inh counter	GloSensor cGMP
O=C(NCc1ccc(Cl)cc1)c1ccc2oc(-c3ccnc(Cl)c3)nc2c1	i	i	-7%	·	·	·	·	·	·
COc1ccc(C2(C(=O)N3CCC4(CC3)C(OC)CN4c3cccc(F)c3)CC2)cc1 (stereo not given)	45µM*	i	?	11µM*	i	?	14µM*	2%	-23%
Cc1nn2c(c1-c1ccccc1-c1ccccc1)N(Cc1cccc(O)c1)CCC2	?	-7%[88.5 µM]	?	2.2µM*	i	3.1µM*	5µM*	-1%[86.2 µM]	3.5µM*
COc1ccc(C2Cn3nnc(C(=O)N4CCN(C(=O)c5sccc5C)CC4)c3CO2)cc1 (stereo not given)	?	i	-8%	?	i	22µM*	27µM*	1%	22µM*
CC(=O)N(C1CCOCC1)C1CCN(C(=O)c2ccc(C)cc2)CC1	0%	i	-20%	·	·	·	·	·	·
Clc1ccc(C2Cn3nnc(-c4nc(C5CC5)no4)c3CO2)cc1 (stereo not given)	?	i	?	?	i	?	-22%	4%	1%
CN1CC(C(=O)NCc2ccc(C(F)(F)F)cc2)NC1=O (stereo not given)	2%[172 µM]	i	-11%[138 µM]	·	·	·	·	·	·
Cc1ccc2c(c1)nc1n2[C@@H](CNCc2ccccc2)COC1	?	-5%[88.5 µM]	112µM*	?	i	35µM*	?	-2%[86.2 µM]	?
CN(C)C(=O)N1CCC2(CC1)CN(C(=O)c1ccnc(N)c1)Cc1ccccc1O2	-19%	-14%	-16%	·	·	·	·	·	·
CN1C[C@@H](NC(=O)Nc2cccc(C#N)c2)C[C@H]1c1nc(-c2ccc(Cl)cc2)no1	?	-35%[88.5 µM]	40µM*	25µM*	i	16µM*	25µM*	3%[86.2 µM]	18µM*
CCc1noc(CC2CCOC3(CCN(S(=O)(=O)c4ccc(F)c(F)c4)CC3)C2)n1 (stereo not given)	79µM*	-2%	?	10µM*	i	22µM*	?	-1%	?
O=C(Cc1cccc(F)c1)N1CCC2(CC1)NC(=O)N(Cc1ccccc1Cl)C2=O	?	i	?	?	i	?	-26%	3%	-24%
CC1(C)[C@H](Cc2cc(CN3CCN(c4ccccc4)CC3)on2)C[C@@H]1NC(=O)Nc1ccc(F)cc1	?	?	?	13µM*	i	19µM*	22µM*	3%	19µM*
